ChEMBL document CHEMBL1157539, “Thousands of chemical starting points for antimalarial lead identification” (Nature, 2010)

Assays:
Assay type in all cases: functional
Plasmodium falciparum [1] = experiment: GSK_TCMDC: Inhibition of Plasmodium falciparum 3D7 in whole red blood cells, using parasite LDH activity as an index of growth. Test compounds present at 2uM
Plasmodium falciparum [2] = experiment: GSK_TCMDC: Inhibition of Plasmodium falciparum Dd2 in whole red blood cells, using parasite LDH activity as an index of growth. Test compounds present at 2uM
HepG2 = experiment: GSK_TCMDC: Percent inhibition of human HepG2 cell line. Test compounds present at 10uM.

| SMILES | Inhibition (Plasmodium falciparum [1]) [%] | Inhibition (Plasmodium falciparum [2]) [%] | Inhibition (HepG2) [%] |
| --- | --- | --- | --- |
| COc1cc2s/c(=N\C(=O)c3cccc([N+](=O)[O-])c3)n(C)c2cc1OC | 92 | 79 | 5 |
| CCN1CCN(CCCNc2c3ccccc3nc3ccccc23)CC1.Cl | 100 | 3 | 44 |
| Cc1cccc2nc(-c3ccc(-c4cccc(C(=O)N5CCCCC5C(C)O)c4)s3)[nH]c12 (centres undefined) | 100 | 53 | 27 |
